Columns and labels:
Test in all cases: DAPPL (digital affinity profiling via proximity ligation, sequencing); 10 mM Tris-HCl pH 7.5, 50 mM NaCl, 1 mM DTT, 4% glycerol, room temperature, 30 min; GST-TFs on glutathione beads, 16-mer random dsDNA library, 0.1% formaldehyde crosslink after washing; high values mean tight binding
FLI1 = target: T1, FLI1 (Homo sapiens, UniProt Q01543 1-452); details: protein: recombinant; tags: N-terminal GST; dsDNA, one strand shown
T1 sequence: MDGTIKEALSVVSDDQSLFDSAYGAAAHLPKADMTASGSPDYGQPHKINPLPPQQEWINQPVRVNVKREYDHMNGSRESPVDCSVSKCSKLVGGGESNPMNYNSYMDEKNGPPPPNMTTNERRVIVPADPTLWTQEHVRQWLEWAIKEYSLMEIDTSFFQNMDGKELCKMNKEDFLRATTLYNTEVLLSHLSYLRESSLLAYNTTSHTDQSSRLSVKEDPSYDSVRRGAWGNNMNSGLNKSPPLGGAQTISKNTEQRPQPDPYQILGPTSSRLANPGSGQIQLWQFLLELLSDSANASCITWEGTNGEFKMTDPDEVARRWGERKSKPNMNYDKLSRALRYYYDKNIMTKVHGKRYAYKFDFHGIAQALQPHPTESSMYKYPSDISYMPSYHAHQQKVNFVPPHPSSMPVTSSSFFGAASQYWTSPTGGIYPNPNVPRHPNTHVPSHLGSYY
Outline: (§1)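 Each value of binding signal is a hexamer's read frequency for a factor divided by the same hexamer's frequency in the tag-only sample. Barcoded, bead-captured GST fusions of human transcription factors made in yeast were pooled with that sample and incubated with 200 nmole of a random double-stranded 16-mer DNA library in Tris/NaCl/DTT/glycerol buffer at room temperature for 30 min. Washing, 0.1% formaldehyde crosslinking, proximity ligation, PCR and Illumina NextSeq500 sequencing followed.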

ELK1 = target: T2, ELK1 (Homo sapiens, UniProt P19419 1-428); details: protein: recombinant; tags: N-terminal GST; dsDNA, one strand shown
T2 sequence: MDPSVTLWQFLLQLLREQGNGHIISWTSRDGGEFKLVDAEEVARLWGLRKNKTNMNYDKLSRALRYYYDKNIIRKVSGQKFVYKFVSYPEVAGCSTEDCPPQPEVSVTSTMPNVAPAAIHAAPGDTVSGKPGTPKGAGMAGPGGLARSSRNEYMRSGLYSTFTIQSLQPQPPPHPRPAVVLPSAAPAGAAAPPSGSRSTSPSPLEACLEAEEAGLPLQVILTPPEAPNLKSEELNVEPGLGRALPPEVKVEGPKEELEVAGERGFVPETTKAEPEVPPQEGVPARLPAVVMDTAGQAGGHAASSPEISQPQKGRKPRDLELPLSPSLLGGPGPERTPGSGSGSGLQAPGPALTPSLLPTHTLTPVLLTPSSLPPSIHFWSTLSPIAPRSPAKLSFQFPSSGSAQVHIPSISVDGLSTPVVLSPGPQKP
Outline: as §1

GABPA = target: T3, GABPA (Homo sapiens, UniProt Q06546 1-454); details: protein: recombinant; tags: N-terminal GST; dsDNA, one strand shown
T3 sequence: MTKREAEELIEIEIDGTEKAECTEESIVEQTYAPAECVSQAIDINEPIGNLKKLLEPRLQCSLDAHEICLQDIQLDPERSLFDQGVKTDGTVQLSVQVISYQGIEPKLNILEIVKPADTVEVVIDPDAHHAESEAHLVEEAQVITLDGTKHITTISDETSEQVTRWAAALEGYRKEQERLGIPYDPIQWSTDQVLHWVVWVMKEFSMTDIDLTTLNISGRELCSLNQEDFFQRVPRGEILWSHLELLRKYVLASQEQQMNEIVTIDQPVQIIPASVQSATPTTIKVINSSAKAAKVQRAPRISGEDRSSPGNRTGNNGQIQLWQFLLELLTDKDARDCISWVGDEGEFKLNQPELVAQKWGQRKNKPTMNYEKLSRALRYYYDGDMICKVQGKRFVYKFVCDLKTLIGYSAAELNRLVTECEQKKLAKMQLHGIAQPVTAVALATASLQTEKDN
Outline: as §1

ERG = target: T4, ERG (Homo sapiens, UniProt P11308 1-479); details: protein: recombinant; tags: N-terminal GST; dsDNA, one strand shown
T4 sequence: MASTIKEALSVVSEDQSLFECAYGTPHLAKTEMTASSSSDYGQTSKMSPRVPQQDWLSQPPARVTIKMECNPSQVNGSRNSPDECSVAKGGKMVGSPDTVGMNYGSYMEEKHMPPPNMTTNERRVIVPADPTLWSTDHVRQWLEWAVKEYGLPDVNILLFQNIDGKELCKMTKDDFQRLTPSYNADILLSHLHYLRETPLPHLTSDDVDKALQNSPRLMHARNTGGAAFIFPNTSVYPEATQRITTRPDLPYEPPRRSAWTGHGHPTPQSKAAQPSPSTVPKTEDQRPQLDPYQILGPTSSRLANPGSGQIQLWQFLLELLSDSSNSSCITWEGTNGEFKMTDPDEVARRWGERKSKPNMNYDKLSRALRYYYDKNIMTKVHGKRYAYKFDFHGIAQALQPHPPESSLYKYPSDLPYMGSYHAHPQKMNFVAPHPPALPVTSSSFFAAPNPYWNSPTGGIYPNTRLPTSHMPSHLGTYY
Outline: as §1

ELF1 = ELF1 (Homo sapiens, UniProt P32519 1-619); details: protein: recombinant; tags: N-terminal GST; dsDNA, one strand shown
Outline: as §1

EHF = target: T5, EHF (Homo sapiens, UniProt Q9NZC4 1-300); details: protein: recombinant; tags: N-terminal GST; dsDNA, one strand shown
T5 sequence: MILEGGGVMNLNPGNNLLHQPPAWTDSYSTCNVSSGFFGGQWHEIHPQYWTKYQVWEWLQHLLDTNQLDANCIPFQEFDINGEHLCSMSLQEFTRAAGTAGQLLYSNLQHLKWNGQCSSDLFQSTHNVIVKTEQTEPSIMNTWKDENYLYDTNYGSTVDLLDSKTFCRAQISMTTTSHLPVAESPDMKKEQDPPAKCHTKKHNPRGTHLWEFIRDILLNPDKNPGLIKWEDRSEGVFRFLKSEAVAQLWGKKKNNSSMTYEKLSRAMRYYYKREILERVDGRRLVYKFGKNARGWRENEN
Outline: as §1

SPI1 = SPI1 (Homo sapiens, UniProt P17947 1-270); details: protein: recombinant; tags: N-terminal GST; dsDNA, one strand shown
Outline: as §1

SPIB = SPIB (Homo sapiens, UniProt Q01892 1-262); details: protein: recombinant; tags: N-terminal GST; dsDNA, one strand shown
Outline: as §1

ELK3 = target: T6, ELK3 (Homo sapiens, UniProt P41970 1-407); details: protein: recombinant; tags: N-terminal GST; dsDNA, one strand shown
T6 sequence: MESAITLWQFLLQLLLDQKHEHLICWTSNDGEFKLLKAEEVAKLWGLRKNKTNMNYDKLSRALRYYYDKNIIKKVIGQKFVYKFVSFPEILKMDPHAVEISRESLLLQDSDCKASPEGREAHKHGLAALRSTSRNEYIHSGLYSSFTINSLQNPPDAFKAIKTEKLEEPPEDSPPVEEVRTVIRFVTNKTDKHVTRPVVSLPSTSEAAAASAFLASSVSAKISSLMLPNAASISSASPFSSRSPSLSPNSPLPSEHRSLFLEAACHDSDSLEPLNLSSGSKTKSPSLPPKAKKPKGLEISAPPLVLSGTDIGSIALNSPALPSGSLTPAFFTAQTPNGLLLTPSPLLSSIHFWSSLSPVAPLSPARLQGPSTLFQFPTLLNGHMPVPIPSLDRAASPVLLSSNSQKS
Outline: as §1

FEV = target: T7, FEV (Homo sapiens, UniProt Q99581 1-238); details: protein: recombinant; tags: N-terminal GST; dsDNA, one strand shown
T7 sequence: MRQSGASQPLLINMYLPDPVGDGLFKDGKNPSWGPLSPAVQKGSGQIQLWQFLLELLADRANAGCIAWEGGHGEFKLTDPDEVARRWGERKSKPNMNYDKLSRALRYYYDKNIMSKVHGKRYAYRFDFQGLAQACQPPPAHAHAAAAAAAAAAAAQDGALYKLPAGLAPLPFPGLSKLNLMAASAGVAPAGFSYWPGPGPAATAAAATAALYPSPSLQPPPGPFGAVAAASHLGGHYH
Outline: as §1

ETV5 = ETV5 (Homo sapiens, UniProt P41161 1-510); details: protein: recombinant; tags: N-terminal GST; dsDNA, one strand shown
Outline: as §1

HSF1 = HSF1 (Homo sapiens, UniProt Q00613 1-529); details: protein: recombinant; tags: N-terminal GST; chain copies: 3; dsDNA, one strand shown
Outline: as §1

SPIC = target: T8, SPIC (Homo sapiens, UniProt Q8N5J4 1-248); details: protein: recombinant; tags: N-terminal GST; dsDNA, one strand shown
T8 sequence: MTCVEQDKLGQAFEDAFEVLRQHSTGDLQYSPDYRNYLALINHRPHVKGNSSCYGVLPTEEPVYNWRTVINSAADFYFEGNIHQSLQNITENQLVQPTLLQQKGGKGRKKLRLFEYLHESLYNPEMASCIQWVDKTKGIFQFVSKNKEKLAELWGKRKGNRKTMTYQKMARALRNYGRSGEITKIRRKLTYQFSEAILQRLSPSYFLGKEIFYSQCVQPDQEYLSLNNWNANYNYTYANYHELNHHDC
Outline: as §1

ELF4 = ELF4 (Homo sapiens, UniProt Q99607 1-663); details: protein: recombinant; tags: N-terminal GST; dsDNA, one strand shown
Outline: as §1

ELK4 = target: T9, ELK4 (Homo sapiens, UniProt P28324-2 1-405); details: protein: recombinant; tags: N-terminal GST; dsDNA, one strand shown
T9 sequence: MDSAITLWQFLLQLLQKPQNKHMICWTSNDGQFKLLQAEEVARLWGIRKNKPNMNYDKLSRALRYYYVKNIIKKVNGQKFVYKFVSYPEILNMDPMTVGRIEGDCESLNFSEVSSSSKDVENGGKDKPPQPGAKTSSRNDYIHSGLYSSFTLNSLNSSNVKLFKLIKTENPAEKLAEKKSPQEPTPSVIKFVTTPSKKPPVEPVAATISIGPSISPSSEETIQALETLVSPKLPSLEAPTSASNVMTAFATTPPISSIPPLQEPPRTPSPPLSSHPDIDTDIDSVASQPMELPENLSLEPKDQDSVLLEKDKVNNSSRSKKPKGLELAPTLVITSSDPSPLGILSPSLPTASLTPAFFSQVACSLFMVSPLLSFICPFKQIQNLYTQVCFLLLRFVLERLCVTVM
Outline: as §1

ETV2 = target: T10, ETV2 (Homo sapiens, UniProt O00321 1-342); details: protein: recombinant; tags: N-terminal GST; dsDNA, one strand shown
T10 sequence: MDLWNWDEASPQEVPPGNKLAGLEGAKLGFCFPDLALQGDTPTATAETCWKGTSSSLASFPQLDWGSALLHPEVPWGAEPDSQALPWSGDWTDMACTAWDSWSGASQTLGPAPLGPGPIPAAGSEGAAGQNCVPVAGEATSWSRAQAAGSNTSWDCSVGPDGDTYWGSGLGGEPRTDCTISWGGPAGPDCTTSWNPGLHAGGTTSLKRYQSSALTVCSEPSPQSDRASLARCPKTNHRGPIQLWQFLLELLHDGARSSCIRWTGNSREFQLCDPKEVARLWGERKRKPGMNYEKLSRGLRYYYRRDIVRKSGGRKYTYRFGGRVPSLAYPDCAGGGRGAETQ
Outline: as §1

ELF3 = target: T11, ELF3 (Homo sapiens, UniProt P78545 1-371); details: protein: recombinant; tags: N-terminal GST; dsDNA, one strand shown
T11 sequence: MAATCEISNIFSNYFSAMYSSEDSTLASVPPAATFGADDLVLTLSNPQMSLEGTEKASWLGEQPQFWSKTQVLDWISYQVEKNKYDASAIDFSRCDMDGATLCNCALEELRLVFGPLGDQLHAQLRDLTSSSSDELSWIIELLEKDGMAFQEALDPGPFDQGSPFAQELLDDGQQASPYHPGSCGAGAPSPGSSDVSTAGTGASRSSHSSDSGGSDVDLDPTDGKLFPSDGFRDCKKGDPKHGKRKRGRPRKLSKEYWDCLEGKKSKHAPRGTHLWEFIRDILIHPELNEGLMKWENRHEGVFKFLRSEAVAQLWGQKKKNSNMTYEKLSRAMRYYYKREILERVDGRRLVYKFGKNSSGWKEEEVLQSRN
Outline: as §1

CRX = CRX (Homo sapiens, UniProt O43186 1-299); details: protein: recombinant; tags: N-terminal GST; dsDNA, one strand shown
Outline: as §1

ETV1 = ETV1 (Homo sapiens, UniProt P50549 1-477); details: protein: recombinant; tags: N-terminal GST; dsDNA, one strand shown
Outline: as §1

Chain of ELF1 (P32519 whole entry): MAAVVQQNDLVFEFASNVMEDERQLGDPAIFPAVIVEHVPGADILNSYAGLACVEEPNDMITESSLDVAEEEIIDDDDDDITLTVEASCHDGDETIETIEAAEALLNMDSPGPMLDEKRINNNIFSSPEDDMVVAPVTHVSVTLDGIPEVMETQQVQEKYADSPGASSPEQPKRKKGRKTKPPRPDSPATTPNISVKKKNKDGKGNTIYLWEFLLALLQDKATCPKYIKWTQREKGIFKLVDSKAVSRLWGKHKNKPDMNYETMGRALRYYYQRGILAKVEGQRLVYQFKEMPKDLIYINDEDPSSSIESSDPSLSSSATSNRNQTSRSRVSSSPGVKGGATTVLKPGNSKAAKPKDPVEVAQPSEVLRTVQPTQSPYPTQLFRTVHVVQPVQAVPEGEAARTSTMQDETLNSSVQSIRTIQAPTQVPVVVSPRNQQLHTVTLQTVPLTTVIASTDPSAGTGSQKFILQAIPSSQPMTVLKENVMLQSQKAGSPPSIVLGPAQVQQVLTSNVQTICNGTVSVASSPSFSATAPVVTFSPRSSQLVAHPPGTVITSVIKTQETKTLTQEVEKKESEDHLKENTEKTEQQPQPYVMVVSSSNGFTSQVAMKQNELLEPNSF
Chain of SPIB (Q01892 whole entry): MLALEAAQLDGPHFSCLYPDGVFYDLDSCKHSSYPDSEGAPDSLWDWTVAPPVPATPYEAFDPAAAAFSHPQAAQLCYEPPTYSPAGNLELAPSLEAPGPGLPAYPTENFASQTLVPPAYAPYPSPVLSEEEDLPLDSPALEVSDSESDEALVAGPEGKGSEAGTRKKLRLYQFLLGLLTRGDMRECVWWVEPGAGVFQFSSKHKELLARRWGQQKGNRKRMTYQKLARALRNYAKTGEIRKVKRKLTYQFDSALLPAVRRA
Chain of HSF1 (Q00613 whole entry): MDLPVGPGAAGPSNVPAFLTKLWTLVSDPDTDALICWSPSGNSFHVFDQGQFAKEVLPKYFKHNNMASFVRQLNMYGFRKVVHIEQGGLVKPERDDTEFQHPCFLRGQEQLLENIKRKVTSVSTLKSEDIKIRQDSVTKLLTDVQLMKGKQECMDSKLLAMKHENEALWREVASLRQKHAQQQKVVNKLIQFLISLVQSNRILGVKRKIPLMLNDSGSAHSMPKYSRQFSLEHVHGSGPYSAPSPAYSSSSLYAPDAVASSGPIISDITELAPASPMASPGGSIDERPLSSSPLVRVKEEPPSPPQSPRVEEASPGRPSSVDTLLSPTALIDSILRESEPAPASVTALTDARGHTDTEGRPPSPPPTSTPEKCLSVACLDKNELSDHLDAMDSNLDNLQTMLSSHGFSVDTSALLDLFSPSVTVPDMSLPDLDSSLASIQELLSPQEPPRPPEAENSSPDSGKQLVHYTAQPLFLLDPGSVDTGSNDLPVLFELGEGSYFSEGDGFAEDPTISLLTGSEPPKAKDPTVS
Chain of ETV1 (P50549 whole entry): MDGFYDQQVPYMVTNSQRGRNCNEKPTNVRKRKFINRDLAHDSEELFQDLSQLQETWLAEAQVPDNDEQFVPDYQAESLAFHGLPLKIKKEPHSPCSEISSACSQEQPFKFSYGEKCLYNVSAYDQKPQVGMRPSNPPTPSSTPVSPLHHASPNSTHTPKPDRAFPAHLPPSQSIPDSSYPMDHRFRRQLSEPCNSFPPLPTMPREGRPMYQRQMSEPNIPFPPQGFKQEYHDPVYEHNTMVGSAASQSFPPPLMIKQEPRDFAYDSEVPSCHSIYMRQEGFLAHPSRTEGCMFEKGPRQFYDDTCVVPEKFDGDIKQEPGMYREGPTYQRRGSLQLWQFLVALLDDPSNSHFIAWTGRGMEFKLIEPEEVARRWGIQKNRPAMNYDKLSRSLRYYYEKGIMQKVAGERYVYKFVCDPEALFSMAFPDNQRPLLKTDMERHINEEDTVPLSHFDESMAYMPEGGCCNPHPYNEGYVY
Chain of CRX (O43186 whole entry): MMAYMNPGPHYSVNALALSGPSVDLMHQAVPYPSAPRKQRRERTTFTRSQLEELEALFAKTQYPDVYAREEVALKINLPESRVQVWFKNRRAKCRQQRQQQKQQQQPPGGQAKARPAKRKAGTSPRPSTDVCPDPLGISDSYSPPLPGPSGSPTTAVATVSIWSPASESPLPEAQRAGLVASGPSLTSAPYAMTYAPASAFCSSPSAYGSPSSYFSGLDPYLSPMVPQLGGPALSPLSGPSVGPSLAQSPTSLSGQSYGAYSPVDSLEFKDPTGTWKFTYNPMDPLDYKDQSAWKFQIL
Chain of ETV5 (P41161 whole entry): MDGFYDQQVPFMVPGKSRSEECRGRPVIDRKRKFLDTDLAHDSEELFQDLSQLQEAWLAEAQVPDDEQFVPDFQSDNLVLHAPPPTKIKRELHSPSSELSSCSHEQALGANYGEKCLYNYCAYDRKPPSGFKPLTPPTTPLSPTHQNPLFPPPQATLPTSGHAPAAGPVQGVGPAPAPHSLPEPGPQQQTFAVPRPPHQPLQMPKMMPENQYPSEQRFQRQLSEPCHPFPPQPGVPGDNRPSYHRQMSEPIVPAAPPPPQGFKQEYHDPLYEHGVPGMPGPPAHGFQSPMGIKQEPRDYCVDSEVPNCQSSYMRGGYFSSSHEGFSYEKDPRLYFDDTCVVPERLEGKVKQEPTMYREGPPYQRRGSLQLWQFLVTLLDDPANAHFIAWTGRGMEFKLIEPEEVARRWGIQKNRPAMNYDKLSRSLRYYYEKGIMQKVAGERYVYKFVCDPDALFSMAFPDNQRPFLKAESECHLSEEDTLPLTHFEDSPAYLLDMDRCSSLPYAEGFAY
Chain of ELF4 (Q99607 whole entry): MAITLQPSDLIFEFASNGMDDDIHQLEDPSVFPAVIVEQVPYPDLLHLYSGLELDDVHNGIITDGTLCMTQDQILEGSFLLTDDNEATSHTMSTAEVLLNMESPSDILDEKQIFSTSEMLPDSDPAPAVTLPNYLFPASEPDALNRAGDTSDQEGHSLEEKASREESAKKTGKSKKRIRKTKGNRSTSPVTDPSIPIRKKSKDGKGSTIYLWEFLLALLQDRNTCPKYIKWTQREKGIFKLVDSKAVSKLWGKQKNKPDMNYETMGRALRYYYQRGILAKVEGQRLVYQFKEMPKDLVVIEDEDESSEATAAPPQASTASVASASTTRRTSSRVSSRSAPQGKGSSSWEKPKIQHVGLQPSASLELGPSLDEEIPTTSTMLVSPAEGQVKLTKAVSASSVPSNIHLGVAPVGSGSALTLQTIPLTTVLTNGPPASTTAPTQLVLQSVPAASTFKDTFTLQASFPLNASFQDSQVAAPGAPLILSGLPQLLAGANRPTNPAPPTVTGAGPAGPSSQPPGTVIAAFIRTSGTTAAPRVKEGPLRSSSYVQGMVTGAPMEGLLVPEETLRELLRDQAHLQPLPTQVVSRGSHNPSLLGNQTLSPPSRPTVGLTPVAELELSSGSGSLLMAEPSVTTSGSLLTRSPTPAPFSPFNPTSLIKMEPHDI

Sequence: CGAAAC
- binding signal (FLI1): 1.14 fold enrichment (6-mer frequency, TF over GST control)
- binding signal (ELK1): 1.15 fold enrichment (6-mer frequency, TF over GST control)
- binding signal (GABPA): 1.08 fold enrichment (6-mer frequency, TF over GST control)
- binding signal (ERG): 1.21 fold enrichment (6-mer frequency, TF over GST control)
- binding signal (ELF1): 1.23 fold enrichment (6-mer frequency, TF over GST control)
- binding signal (EHF): 1.17 fold enrichment (6-mer frequency, TF over GST control)
- binding signal (SPI1): 1.21 fold enrichment (6-mer frequency, TF over GST control)
- binding signal (SPIB): 1.16 fold enrichment (6-mer frequency, TF over GST control)
- binding signal (ELK3): 1.07 fold enrichment (6-mer frequency, TF over GST control)
- binding signal (FEV): 1.2 fold enrichment (6-mer frequency, TF over GST control)
- binding signal (ETV5): 1.25 fold enrichment (6-mer frequency, TF over GST control)
- binding signal (HSF1): 1.58 fold enrichment (6-mer frequency, TF over GST control)
- binding signal (SPIC): 1.27 fold enrichment (6-mer frequency, TF over GST control)
- binding signal (ELF4): 1.2 fold enrichment (6-mer frequency, TF over GST control)
- binding signal (ELK4): 1.15 fold enrichment (6-mer frequency, TF over GST control)
- binding signal (ETV2): 1.22 fold enrichment (6-mer frequency, TF over GST control)
- binding signal (ELF3): 1.15 fold enrichment (6-mer frequency, TF over GST control)
- binding signal (CRX): 1.02 fold enrichment (6-mer frequency, TF over GST control)
- binding signal (ETV1): 1.21 fold enrichment (6-mer frequency, TF over GST control)

— article PMC7862700, “An all-to-all approach to the identification of sequence-specific readers for epigenetic DNA modifications on cytosine”
